Unmarked numbers belong to inactive results. The source made the active and inactive calls. Rule as the data show it, unless noted: active = inhibition above about 28%; inactive = the rest.

The record followed here is PubChem BioAssay.

Assay [1] can be described thus: StAR promoter reporter inhibitors, counter-screen for LRH-1 inverse agonist project, cell-based, luminescence, high throughput (AID 651611). To be noted: StAR promoter luciferase reporter counterscreen, at 3.6 µM, stronger effect = higher value.
Assay [2] concerns the target Nuclear receptor subfamily 5 group A member 2 (Homo sapiens) (UniProt O00482). The assay is described as follows: NR5A2 activity suppression in reporter cells – cell-based, luminescence, confirmation (AID 651613; in the data active = inhibition above about 42%;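 also: HEK293T cells co-transfected with LRH-1 and StAR promoter luciferase reporter; 0% = vehicle wells and 100% = parental cells lacking receptor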). As to conditions: cell-based LRH-1 luciferase reporter, inverse agonism; at 3.6 µM; stronger effect = higher value.
Assay [3] has as its target Steroidogenic factor 1 (Homo sapiens) (UniProt Q13285). The assay is described as follows: inverse agonism at SF1 nuclear receptor – cell-based, luminescence, high throughput, counter-screen for LRH-1 inverse agonist project (AID 651614; in the data active = inhibition above about 44%;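 also: cells cotransfected with StAR promoter reporter and SF1 expression vector; 0% = vehicle on cells with receptor and 100% = vehicle on cells lacking receptor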). To be noted: cell-based SF1 luciferase reporter, at 3.6 µM, stronger effect = higher value.
A short description of assay [4]: compounds suppressing VP16-driven luciferase signal – cell-based, luminescence, high throughput, counter-screen for LRH-1 inverse agonist project (AID 651615; in the data active = inhibition above about 33%). As to conditions: Gal4-VP16 luciferase reporter cells, at 3.6 µM, stronger effect = higher value.

Steroidogenic factor 1 (Homo sapiens), sequence (Q13285 whole entry, looked up, the tested form may be a part): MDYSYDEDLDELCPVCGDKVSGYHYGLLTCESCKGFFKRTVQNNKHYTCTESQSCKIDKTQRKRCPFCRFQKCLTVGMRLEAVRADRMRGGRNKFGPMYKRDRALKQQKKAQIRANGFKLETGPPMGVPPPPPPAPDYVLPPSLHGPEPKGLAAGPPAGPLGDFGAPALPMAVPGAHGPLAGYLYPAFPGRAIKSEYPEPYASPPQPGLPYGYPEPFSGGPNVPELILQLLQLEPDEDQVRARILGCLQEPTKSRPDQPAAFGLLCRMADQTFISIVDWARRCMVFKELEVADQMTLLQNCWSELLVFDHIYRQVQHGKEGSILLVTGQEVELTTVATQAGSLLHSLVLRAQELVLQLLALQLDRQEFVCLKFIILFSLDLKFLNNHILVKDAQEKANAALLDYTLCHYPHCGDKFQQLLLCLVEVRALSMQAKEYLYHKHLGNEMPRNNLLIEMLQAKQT
Nuclear receptor subfamily 5 group A member 2 (Homo sapiens), sequence (O00482 whole entry, looked up): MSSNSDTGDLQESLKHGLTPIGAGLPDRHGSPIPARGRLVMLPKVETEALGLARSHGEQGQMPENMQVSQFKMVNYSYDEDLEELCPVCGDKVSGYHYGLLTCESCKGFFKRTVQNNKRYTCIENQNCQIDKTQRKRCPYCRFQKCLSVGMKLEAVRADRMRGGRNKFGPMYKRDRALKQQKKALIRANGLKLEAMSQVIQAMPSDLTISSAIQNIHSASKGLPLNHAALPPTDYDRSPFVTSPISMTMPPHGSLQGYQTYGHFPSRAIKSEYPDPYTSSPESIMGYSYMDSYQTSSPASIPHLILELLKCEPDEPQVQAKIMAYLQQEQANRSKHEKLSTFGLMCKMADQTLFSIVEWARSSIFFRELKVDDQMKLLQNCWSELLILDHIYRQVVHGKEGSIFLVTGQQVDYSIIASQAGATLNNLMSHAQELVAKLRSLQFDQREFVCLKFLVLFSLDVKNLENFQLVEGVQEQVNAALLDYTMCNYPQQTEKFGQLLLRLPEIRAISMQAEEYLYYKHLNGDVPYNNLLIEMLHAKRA

On to `COCCn1c(SCC(=O)Nc2ccc(C(N)=O)cc2)nc2c([nH]c3ccccc32)c1=O`, for which the inhibition was 24.6% in assay [1], 64.9% (active) in assay [2], 61.7% (active) in assay [3] and -64% in assay [4].
Take `CC(=O)c1ccsc1-c1c(C)cc2oc(=O)cc(-c3ccccc3)c2c1C`: the inhibition was 8.02% in assay [1], 64.7% (active) in assay [2], 54.4% (active) in assay [3] and -0.37% in assay [4].
For the compound `COc1ccc(CCNC(=O)CSc2ccc(NC(C)=O)cc2)cc1OC`, the inhibition in assay [1] is 9.56%; in assay [2], 53.8% (active); in assay [3], 53.4% (active); in assay [4] it was -3.78%.
`COc1ccc(CCNC(=O)CSC2=Nc3ccccc3C3=NC(C(C)C)C(=O)N23)cc1OC` (configuration not stated): the inhibition was 21.5% in assay [1], 62.3% (active) in assay [2], 53.1% (active) in assay [3] and 0.61% in assay [4].
In the same order, the values of `C/C(=N/N1CCN(Cc2cccc3ccccc23)CC1)c1cccnc1` are -12%, -17.6%, -2.52% and -2.08%.
The like results for `Cc1ccc(C)c(NC(=O)CSc2nc3c(oc4ccccc43)c(=O)n2-c2ccccc2)c1` were, in that order, 10.6%, 50.3% (active), 46.7% (active) and -9.48%.
The like results for `CCC(=O)N1CCN(c2ccc(NC(=O)c3ccc([N+](=O)[O-])o3)cc2Cl)CC1` were, in that order, 13%, 56.2% (active), 58.2% (active) and -21.9%.
As to `CCOC(=O)c1c(NC(=O)/C=C/C(=O)O)sc(C)c1-c1ccc(Cl)cc1`, the inhibition was 6.09% in assay [1], 59.2% (active) in assay [2], 48.9% (active) in assay [3] and 5.25% in assay [4].
The like results for `CN1C=C/C(=C\c2cc[n+](C)c3ccccc23)c2ccccc21` were, in that order, 28.6% (active), 108% (active), 46.8% (active) and 81.4% (active).
As to `COc1ccc(NC(=O)CSc2ccc3c(c2)OCCO3)cc1`, the inhibition in assay [1] is 2.27%; in assay [2] it was 63.5% (active); in assay [3], 56.7% (active); in assay [4] it was -4.1%.
The like results for `Cc1ccc(-n2nnnc2-c2ccccc2Br)cc1` were, in that order, 7.41%, 57.2% (active), 52% (active) and 4.92%.
The like results for `Cc1nn(CC(=O)Nc2ccc3c(c2)OCCO3)c(C)c1[N+](=O)[O-]` were, in that order, 11.2%, 62.3% (active), 51.6% (active) and 10.4%.
As to `O=C1C=C(c2ccccc2)OC2(CCCC2)O1`, the inhibition is 19.8% in assay [1], 67.3% (active) in assay [2], 61.2% (active) in assay [3] and -4.15% in assay [4].
In the same order, the values of `COCC(C)n1c(-c2ccc3c(c2)NC(=O)CO3)csc1=Nc1ccc(OC(F)F)cc1` (configuration not stated) are 10.3%, 79.3% (active), 69.3% (active) and 34.4% (active).
Regarding `CC(=O)Nc1cc(-c2ccc(S(C)(=O)=O)cc2)cn2c(-c3ccc(F)cc3)cnc12`, the inhibition was 17.4% in assay [1], 53.4% (active) in assay [2], 33.3% in assay [3] and -7.42% in assay [4].
With `COc1ccc(NC(=O)CSc2n[nH]c(-c3ccccn3)n2)cc1`, the inhibition in assay [1] was 2.28%; in assay [2], 32.4%; in assay [3] it was 20.2%; in assay [4], 2.72%.
With `COc1ccc(/C=N/NC(=O)c2ccc(NC(=O)c3cccc([N+](=O)[O-])c3)cc2)c(OC)c1`, the inhibition is 13.1% in assay [1], 53.6% (active) in assay [2], 46.5% (active) in assay [3] and 2.35% in assay [4].
In the same order, the values of `COc1ccc(-c2nc(C(N)=O)c3[nH]c(=O)n(-c4cccc(Cl)c4)c3n2)cc1OC` are 20.8%, 57.3% (active), 56.5% (active) and -5.48%.
`COc1ccc(OC)c(NC(=S)NCc2cccnc2)c1`: the inhibition in assay [1] is 1.82%; in assay [2] it was 35.9%; in assay [3], 33.3%; in assay [4] it was 0.37%.
In the same order, the values of `Cc1cccc(NC(=O)COC(=O)CN2C(=O)c3ccccc3C2=O)c1C` are 7.19%, 51% (active), 47.8% (active) and -15%.
Regarding `O=C1/C(=C/c2ccccc2)CN(C(=O)CCN2CCOCC2)C/C1=C\c1ccccc1`, the inhibition in assay [1] is 21.9%; in assay [2], 44.3% (active); in assay [3] it was 56.7% (active); in assay [4] it was 55.2% (active).
The like results for `CC(C)=NOc1cc(NC(=O)CCl)cc([N+](=O)[O-])c1` were, in that order, 37.5% (active), 56.3% (active), 56.4% (active) and 13%.
In the same order, the values of `Cc1ccc2[nH]c(C)c(/C=C/c3cc[n+](C)cc3)c2c1` are 39.2% (active), 77.4% (active), 67.3% (active) and 67.8% (active).
With `CC(C)OC(=O)C(=O)NNc1ccccc1`, the inhibition in assay [1] was 12.3%; in assay [2] it was 12.2%; in assay [3] it was 4.1%; in assay [4], 11.9%.
In the same order, the values of `COc1cccc(COC(=O)C2CC(=O)N(Cc3ccco3)C2)c1OC` (configuration not stated) are 12%, 30.3%, 31% and -7.19%.
The like results for `COc1ccc(C(=O)OCC(=O)Nc2ccc(N3CCOCC3)cc2)cc1OC` were, in that order, 10.1%, 52.8% (active), 51.7% (active) and -1.85%.
The like results for `O=[N+]([O-])c1ccc(N2CCCCC2)nc1N1CCCCC1` were, in that order, -13.2%, 54.5% (active), 51.2% (active) and 13.4%.
Consider `C=CC(=O)N1C/C(=C/c2ccc(F)cc2)C(=O)/C(=C\c2ccc(F)cc2)C1`, for which the inhibition in assay [1] is 27.1%; in assay [2], 80% (active); in assay [3], 86.7% (active); in assay [4], 63% (active).
In the same order, the values of `COc1ccc(N2C(=O)C(Cl)=C(N3CCOCC3)C2=O)cc1` are 6.88%, 34.9%, 7.54% and 7.03%.
The like results for `CCc1cc(=O)oc2c(C)c(OCC(=O)NCCCN3CCCC3=O)ccc12` were, in that order, 8.43%, 52.1% (active), 48.4% (active) and -11.3%.
The like results for `O=C(Nc1ccc(Cl)cn1)c1ccc([N+](=O)[O-])o1` were, in that order, -0.66%, 51.5% (active), 55% (active) and -20.8%.
As for `COc1ccc(/C=N/NC(=O)c2[nH]c3ccc(Br)cc3c2-c2ccccc2)cc1`, the inhibition is 62.3% (active) in assay [1], 42.6% (active) in assay [2], 50.7% (active) in assay [3] and 32.6% (active) in assay [4].
For `C#CCSc1nsc(SCC#C)c1C#N`, the inhibition was 3.79% in assay [1], 53.4% (active) in assay [2], 50.9% (active) in assay [3] and -20% in assay [4].
Regarding `COc1cc(/C=C2/SC(=Nc3ccc(O)cc3)NC2=O)ccc1O`, the inhibition in assay [1] is 38.7% (active); in assay [2] it was 48.5% (active); in assay [3], 43.5% (active); in assay [4] it was -31.2%.
The like results for `CC(=O)N(/N=C/c1ccc([N+](=O)[O-])o1)c1nc2ccccc2c(=O)n1-c1ccccc1` were, in that order, 19.4%, 69% (active), 55.2% (active) and 2.37%.
In the same order, the values of `CCn1c(=S)sc2c(=O)n(CC(=O)Nc3ccc(Cl)cc3)c(C)nc21` are 6.76%, 55.2% (active), 46.7% (active) and 19.1%.
Consider `COc1ccc(CCNC(=O)CN2C(=O)NC3(CCCCC3C)C2=O)cc1` (configuration not stated), for which the inhibition in assay [1] was 3.33%; in assay [2], 66.3% (active); in assay [3], 66.7% (active); in assay [4] it was -17%.
As to `O=C(c1ccccc1)c1cc(-c2ccccn2)c(N2CCOCC2)s1`, the inhibition was -8.68% in assay [1], 68.3% (active) in assay [2], 63.4% (active) in assay [3] and 0.02% in assay [4].
In the same order, the values of `Cc1cc(C)c2c(=O)[nH]c(SCC(=O)Nc3ccc(Br)cc3)nc2n1` are 9.16%, 47.8% (active), 30.6% and -6.94%.
The like results for `CC(Nc1ncnc2sccc12)c1ccccc1` (configuration not stated) were, in that order, 25.8%, 64.5% (active), 64.9% (active) and 57.7% (active).
The like results for `CC1=[N+](C)c2c(ccc3cccnc23)C1(C)C` were, in that order, 12.2%, 38.6%, 58.7% (active) and 29.2%.
For the compound `COc1ccc(NC(=O)COC(=O)/C=C/C(=O)OCC(=O)Nc2ccc(OC)c(Cl)c2)cc1Cl`, the inhibition in assay [1] was 6.28%; in assay [2] it was 50.8% (active); in assay [3], 53.9% (active); in assay [4] it was -16%.
`Cc1cc(NC(=O)C(Cl)Cl)cc2c1OCO2`: the inhibition in assay [1] is 10.4%; in assay [2], 59.2% (active); in assay [3] it was 45.6% (active); in assay [4], -10.1%.
The like results for `COc1cc(-c2nc(C(=O)NCC3CCCO3)cc3c2[nH]c2ccccc23)cc(OC)c1OC` (configuration not stated) were, in that order, 62.5% (active), 49.6% (active), 39.1% and 2.55%.
In the same order, the values of `O=C(COc1ccc2c3c(c(=O)oc2c1)CCCC3)NCc1ccccn1` are 2.43%, 57.6% (active), 56.7% (active) and -9.09%.
The like results for `COc1ccc(NC(=O)CSC2=C(C#N)C(c3ccco3)C3=C(CCCC3=O)N2)c(OC)c1` (configuration not stated) were, in that order, 14%, 55.5% (active), 52.5% (active) and -14.7%.
Take `Oc1[nH]c2ccccc2c1N=NC(=S)N1CCOCC1`: the inhibition in assay [1] is 74.8% (active); in assay [2] it was 78.3% (active); in assay [3], 80% (active); in assay [4], 55.2% (active).
The like results for `O=C(Nc1ccccc1C(=O)NC1CC1)c1ccc([N+](=O)[O-])o1` were, in that order, 22.3%, 62.9% (active), 65.1% (active) and -5.35%.
The like results for `O=C(CN1C(=O)C(c2ccc(F)cc2)=NC12CCCC2)Nc1ccc(F)cc1` were, in that order, 23.4%, 52.2% (active), 49.4% (active) and 38.4% (active).
As for `Cc1ccc(-n2nc(C)c(NC(=O)CCl)c2C)cc1`, the inhibition is 35.8% (active) in assay [1], 47% (active) in assay [2], 57.2% (active) in assay [3] and -120% in assay [4].
The like results for `COc1cc(C(=O)NN=Cc2ccc(N(C)C)cc2)cc(OC)c1OC` were, in that order, 37.3% (active), 37.8%, 51.1% (active) and 22.3%.
Turning to `O=C(NC(NNc1ccc([N+](=O)[O-])cc1)(C(F)(F)F)C(F)(F)F)c1ccccc1Cl`, the inhibition is 7.51% in assay [1], 18.4% in assay [2], 34.1% in assay [3] and 5.04% in assay [4].
The like results for `Cc1onc(-c2c(F)cccc2Cl)c1C(=O)c1ccccc1O` were, in that order, 7.24%, 51.3% (active), 49.1% (active) and -0.7%.
